This is an account of results in article PMC4336329 (PLoS ONE, 2015).

The whole screen tested about 310,000 compounds, of which about 14,000 (4.5%) showed an effect of 50% or more. Effects have a minus sign here. The entries come from a sample that favours strong results as a whole.
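Further: peak tail current of the secondary pulse compared with the same well before compound.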

This assay deals with human ether-à-go-go-related gene (hERG) potassium channel (human, UniProt Q12809). Kind of assay: primary screen, population patch clamp on CHO cells stably expressing hERG; higher = less effect of the substance.
Sequence of human ether-à-go-go-related gene (hERG) potassium channel (Q12809 whole entry, looked up): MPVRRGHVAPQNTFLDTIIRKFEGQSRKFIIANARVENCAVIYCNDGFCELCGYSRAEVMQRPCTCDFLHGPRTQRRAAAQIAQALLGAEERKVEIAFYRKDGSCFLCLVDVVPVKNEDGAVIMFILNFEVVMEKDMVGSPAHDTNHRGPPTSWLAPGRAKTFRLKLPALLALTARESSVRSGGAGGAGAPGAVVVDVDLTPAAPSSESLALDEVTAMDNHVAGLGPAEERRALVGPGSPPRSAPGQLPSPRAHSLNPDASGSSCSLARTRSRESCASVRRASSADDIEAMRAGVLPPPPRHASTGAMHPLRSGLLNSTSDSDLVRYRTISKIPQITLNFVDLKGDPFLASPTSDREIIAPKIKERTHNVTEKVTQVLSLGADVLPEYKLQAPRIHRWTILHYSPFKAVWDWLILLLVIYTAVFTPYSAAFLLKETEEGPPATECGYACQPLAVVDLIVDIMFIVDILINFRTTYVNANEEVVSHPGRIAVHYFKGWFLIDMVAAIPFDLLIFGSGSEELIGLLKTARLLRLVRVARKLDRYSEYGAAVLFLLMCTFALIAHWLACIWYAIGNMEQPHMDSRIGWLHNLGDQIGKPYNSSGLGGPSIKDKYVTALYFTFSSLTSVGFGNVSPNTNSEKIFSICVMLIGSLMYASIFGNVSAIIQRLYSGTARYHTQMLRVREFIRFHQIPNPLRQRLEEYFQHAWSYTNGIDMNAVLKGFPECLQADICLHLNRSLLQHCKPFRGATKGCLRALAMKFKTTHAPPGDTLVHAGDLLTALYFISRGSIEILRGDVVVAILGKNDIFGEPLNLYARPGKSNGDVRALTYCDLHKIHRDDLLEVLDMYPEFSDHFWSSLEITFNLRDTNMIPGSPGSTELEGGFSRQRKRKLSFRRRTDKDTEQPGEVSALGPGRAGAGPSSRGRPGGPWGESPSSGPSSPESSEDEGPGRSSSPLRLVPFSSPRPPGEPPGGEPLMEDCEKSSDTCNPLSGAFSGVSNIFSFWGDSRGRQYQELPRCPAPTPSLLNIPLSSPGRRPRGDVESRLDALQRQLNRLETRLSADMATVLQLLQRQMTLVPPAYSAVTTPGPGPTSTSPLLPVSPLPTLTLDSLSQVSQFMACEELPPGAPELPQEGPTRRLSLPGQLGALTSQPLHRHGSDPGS
For the compound `CCN1CCc2c(sc(NC(=O)CN3C(=O)c4ccccc4C3=O)c2C(N)=O)C1.Cl`, the “hERG current change (%, negative = inhibition) at 10uM” value was -36.6%. Regarding `Cc1c(O)ccc2c(CN3CCN(C/C=C/c4ccccc4)CC3)cc(=O)oc12`, the “hERG current change (%, negative = inhibition) at 10uM” value is on record as -64.1%. To `NC(=O)c1cc([N+](=O)[O-])c(Cl)cc1NCc1cccnc1` belongs -8.53%. For `CC1CCc2sc(C(=O)NN)cc2C1` (stereo not shown) the value was 21.1%; for `O=c1c2ccccc2nc(SCc2cc(F)cc3c2OCOC3)n1Cc1ccco1`, -2.26%.

Regarding `O=C(O)c1ccc(/C=N/Nc2ncc(C(F)(F)F)cc2Cl)cc1`, the “hERG current change (%, negative = inhibition) at 10uM” value was 3.54%. Take `CC(C)n1nc(C(=O)NNC(=O)c2ccc(OC(F)F)cc2)c2ccccc2c1=O`: the “hERG current change (%, negative = inhibition) at 10uM” value is -76.3%.

As for `Cc1nn(Cc2ccccc2Cl)c(C)c1NC(=O)Cn1nc([N+](=O)[O-])c(Cl)c1C`, the “hERG current change (%, negative = inhibition) at 10uM” value is reported as 7.21%. For `CCCn1c(SCC(=O)c2cc(OC)ccc2OC)nnc1-c1ccco1`, the “hERG current change (%, negative = inhibition) at 10uM” value is -12.5%. To `Cc1ccccc1CN1CCN(CC(=O)NCc2ccccc2)CC1` belongs -22.8%. Take `Cc1cc(C)cc(NC(=O)NCC(O)COc2ccc([N+](=O)[O-])cc2)c1` (stereo not shown): the “hERG current change (%, negative = inhibition) at 10uM” value is -42.3%. For the compound `CN(C)CCNC(=O)/C(=C/c1cccc([N+](=O)[O-])c1)NC(=O)c1ccccc1`, the “hERG current change (%, negative = inhibition) at 10uM” value is listed as -66.9%. On to `CC(OC(=O)c1cccc(-n2cnnn2)c1)C(=O)NCc1ccccc1` (stereo not shown), for which the “hERG current change (%, negative = inhibition) at 10uM” value turned out to be 0.976%.

In the case of `CN(C)S(=O)(=O)N1CCC(C(=O)O)(c2ccccc2)CC1`, the “hERG current change (%, negative = inhibition) at 10uM” value stood at 18.7%.

Take `O=C(c1ccccc1)C1CN(c2ccccc2)CC1c1ccc(Cl)cc1` (stereo not shown): the “hERG current change (%, negative = inhibition) at 10uM” value is 27.1%. As for `Cc1ccsc1/C=N/Nc1ncc(Cl)cc1Cl`, the “hERG current change (%, negative = inhibition) at 10uM” value is listed as 5.75%. To `Cc1ccc(NC2=Nc3ccccc3CS2)cc1` belongs 8.04%; to `NC(=O)C1CCN(CC(=O)Nc2ccccc2Sc2ccccc2)CC1`, -35.3%; to `CCCOC(=O)c1ccc(NC(=O)Oc2ccccc2)cc1`, 3.21%. Take `Cc1cc(C(=O)NNC(=O)/C=C/c2ccc(F)cc2)c(C)o1`: the “hERG current change (%, negative = inhibition) at 10uM” value is 1.41%. In the case of `O=[N+]([O-])c1ccc(N2CCN(S(=O)(=O)c3ccc(Cl)c(Cl)c3)CC2)cc1NCCN1CCOCC1`, the “hERG current change (%, negative = inhibition) at 10uM” value is given as 3.04%. For `Cc1c(OCC(=O)N2CCC(C(N)=O)CC2)ccc2c3c(c(=O)oc12)CCC3` the value was 7.25%; for `Cc1ccc(-n2c(-c3ccc(Cl)cc3)c[n+]3c2CCC3)cc1.[Br-]`, -62.4%; for `CN(C/N=C(\N)N[N+](=O)[O-])S(=O)(=O)c1ccccc1`, 19.4%.

With `O=C(c1cc(-c2ccncc2)nc2ccccc12)N1CCN(c2ccccc2O)CC1`, the “hERG current change (%, negative = inhibition) at 10uM” value is -64.3%. `Cc1ccc(-c2nc3nc4ccccc4nc3n2Cc2ccco2)cc1`: the “hERG current change (%, negative = inhibition) at 10uM” value is -18.7%. For the compound `Cc1cc(/C=C2\SC(=O)N(C)C2=O)c(C)n1-c1ccc(S(N)(=O)=O)cc1`, the “hERG current change (%, negative = inhibition) at 10uM” value is on record as 13.3%.

For the compound `COc1ccc2c(-c3ccccc3)cc(SC(C)C(N)=O)nc2c1` (stereo not shown), the “hERG current change (%, negative = inhibition) at 10uM” value came out at 19.3%. As to `COc1ccc(NC(=O)c2cc3c(=O)n4ccccc4nc3n2C)c(OC)c1`, the “hERG current change (%, negative = inhibition) at 10uM” value stood at 2.99%. Regarding `CCOC(=O)N1CCN(CC(=O)Nc2cc(C)nn2-c2nc3ccccc3s2)CC1`, the “hERG current change (%, negative = inhibition) at 10uM” value came out at -23.3%. For `O=C(NCCc1ccc(Cl)cc1)c1ccc(CS(=O)Cc2ccc(Cl)cc2)o1` (stereo not shown) the value was -39.8%; for `CN(Cc1c(C(=O)N/N=C/c2cccc(O)c2)nnn1-c1nonc1N)C1CCCCC1`, -2.25%; for `CCN(CC(=O)NCc1ccc(F)cc1)C(=O)c1ccc(Cl)cc1`, -23.7%.

Turning to `CCC(=O)Nc1nc(CC(=O)Nc2ccccc2)cs1`, the “hERG current change (%, negative = inhibition) at 10uM” value is listed as 18.2%. As to `COc1ccc(CCC(=O)Nc2nc3ccccc3[nH]2)cc1OC`, the “hERG current change (%, negative = inhibition) at 10uM” value is listed as -55.7%. Take `Cc1cc(C)c(C)c(S(=O)(=O)Nc2ccccc2C(=O)NCCCN2CCOCC2)c1C`: the “hERG current change (%, negative = inhibition) at 10uM” value is listed as -88.5%. For the compound `Cc1nn(Cc2ccc([N+](=O)[O-])cc2)c(=O)n1N(C)c1ncc(C(F)(F)F)cc1Cl`, the “hERG current change (%, negative = inhibition) at 10uM” value is -3.46%. To `COC(=O)c1cc2c(ccn2-c2ccc(F)cc2)n1CC(=O)C(C)(C)C` belongs 14.3%; to `COc1ccc(N2CCN(Cc3cc(=O)oc4cc(-c5ccccc5)c(O)cc34)CC2)cc1`, -0.18%. For `CCCCN(CC)Cc1ccc(CNC(=S)Nc2c(C)cc(C)cc2C)o1`, the “hERG current change (%, negative = inhibition) at 10uM” value is -54.8%. As to `CN1C2CCC1CC(NC(=O)CSc1ccc(Cl)cc1)C2` (stereo not shown), the “hERG current change (%, negative = inhibition) at 10uM” value is recorded as -8.94%. As for `COc1ccc(C(=O)N2CCCCC2)cc1S(=O)(=O)Nc1cccc(C(=O)O)c1`, the “hERG current change (%, negative = inhibition) at 10uM” value was 6.94%. Consider `Cc1cc(F)ccc1NC(=S)NC1CCCC1`, for which the “hERG current change (%, negative = inhibition) at 10uM” value was 17.9%. With `C=CCn1c(SCc2csc(C)n2)nc2sc3c(c2c1=O)CCCCC3`, the “hERG current change (%, negative = inhibition) at 10uM” value is on record as -8.41%. To `Cc1ccc(-n2c(-c3ccccc3)c[n+]3c2CCC3)cc1.[Br-]` belongs -50.7%; to `COc1ccc(NC(=O)CSc2c3c(nc4ccccc24)CCCC3)c(OC)c1`, -47.5%. As for `O=C(NC1CCCCCCC1)c1ccccc1O`, the “hERG current change (%, negative = inhibition) at 10uM” value was -6.11%.

In the case of `CCN(C(=O)c1cc2c(=O)[nH]c3ccc(C)cc3c2s1)c1ccc(OC)cc1`, the “hERG current change (%, negative = inhibition) at 10uM” value is listed as 9.09%.

Turning to `CCN1C(=O)c2cccc3c(NS(=O)(=O)c4ccc(NC(C)=O)cc4)ccc1c23`, the “hERG current change (%, negative = inhibition) at 10uM” value was -8.89%. Turning to `CCn1nc(C)cc1C(=O)NC1CCCc2c1cnn2-c1cc(F)cc(F)c1` (stereo not shown), the “hERG current change (%, negative = inhibition) at 10uM” value is -5.58%. Take `Cc1ccc2sc(N(CCCN(C)C)C(=O)c3ccc(S(=O)(=O)N4CCCCCC4)cc3)nc2c1C.Cl`: the “hERG current change (%, negative = inhibition) at 10uM” value is -23.4%.

Take `CC(C)N1CCN(Cc2cccn2-c2nccs2)CC1CCO` (stereo not shown): the “hERG current change (%, negative = inhibition) at 10uM” value is 10.2%.

For `COc1ccccc1NC(=O)c1ccc(NS(=O)(=O)c2ccc(F)c(F)c2F)cc1`, the “hERG current change (%, negative = inhibition) at 10uM” value is -6.5%. As for `O=C(CSc1nnc(C2CC2)n1CC1CCCO1)Nc1cccc(Cl)c1` (stereo not shown), the “hERG current change (%, negative = inhibition) at 10uM” value is reported as -56.1%. For `Cc1ccc(-n2nc3c(=O)n(CCCC(=O)N4CCC(C)CC4)nc(C)c3c2C)cc1` the value was -30.1%; for `Cc1ccc(NC(=O)CNCC(c2ccccc2)N(C)C)cc1F.O=C(O)C(=O)O` (stereo not shown), -38.1%. To `CCOCCCN1C(=O)C2C(C(=O)Nc3ccc(OCC)cc3)C3C=CC2(O3)C1C(=O)NC1CCCCC1` (stereo not shown) belongs -72.8%; to `CN(C)CCCNC(=O)/C=C/c1ccc(OCc2c(F)cccc2Cl)cc1`, -67%; to `Cc1ccc(S(=O)(=O)Nc2c(NC3CCCCC3)c3ccccc3oc2=O)c(C)c1`, -19.6%. To `CCOC(=O)C1(C)/C(=N/Nc2ccccc2Cl)C(=O)C(=O)N1c1ccccc1` (stereo not shown) belongs 6.03%; to `CC(=O)Nc1ccc2c(CSc3nnc(-c4cccnc4)n3-c3ccc(C)cc3C)cc(=O)oc2c1`, -17.8%.

`Cc1c(NC(=O)CSc2n[nH]c(=O)n2-c2ccccc2)c(=O)n(-c2ccccc2)n1C`: the “hERG current change (%, negative = inhibition) at 10uM” value is reported as 16.9%. On to `OCC1(Cc2ccccc2)CCN(Cc2ccccn2)CC1`, for which the “hERG current change (%, negative = inhibition) at 10uM” value is given as -9.51%. As for `O=C(CN1CCN(c2ccc(O)cc2)CC1)Nc1ccc(-c2ccccc2)cc1`, the “hERG current change (%, negative = inhibition) at 10uM” value was -5.1%. For `COc1ccc(Nc2nnc(Cc3ccncc3)c3ccccc23)c(OC)c1`, the “hERG current change (%, negative = inhibition) at 10uM” value is listed as -72.7%.

`Cc1c(C(=O)N(CC(C)C)c2c(N)n(Cc3ccccc3)c(=O)[nH]c2=O)sc2nc3n(c(=O)c12)CCC3`: the “hERG current change (%, negative = inhibition) at 10uM” value was 7.27%.

In the case of `COc1ccc(S(=O)(=O)N2CCCCCC2)cc1C(=O)OCC(=O)NC(C)(C)C`, the “hERG current change (%, negative = inhibition) at 10uM” value was determined as -17.5%.

In the case of `CN(Cc1ccccc1)C(=O)C1CCN(S(=O)(=O)c2ccc(-n3cnnn3)cc2)CC1`, the “hERG current change (%, negative = inhibition) at 10uM” value is on record as -75.2%. As for `Nc1cc(=O)[nH]c(SCc2csc(-c3ccccc3)n2)n1`, the “hERG current change (%, negative = inhibition) at 10uM” value is recorded as -3.63%. As to `COc1cccc(CCN2CCC(CNS(=O)(=O)c3cc(-c4cc(C)no4)ccc3OC)CC2)c1`, the “hERG current change (%, negative = inhibition) at 10uM” value is -74.9%. To `COC(=O)c1cccc(NC(=S)Nc2ccccc2Cl)c1` belongs -3.48%; to `O=S(=O)(c1ccc(OCC(O)CN2CCN(c3ccccc3O)CC2)cc1)N1CCOCC1` (stereo not shown), -6.91%.

For the compound `O=C1Nc2ccc(S(=O)(=O)NCc3ccco3)c3cccc1c23`, the “hERG current change (%, negative = inhibition) at 10uM” value is -16.2%. For the compound `COc1cc(OC)c(OC)cc1CN1CCCC(C(=O)c2ccc3c(c2)OCO3)C1` (stereo not shown), the “hERG current change (%, negative = inhibition) at 10uM” value is -67.1%. On to `CCN1CCCC1Cn1cnc2c([nH]c3cccc(Cl)c32)c1=O` (stereo not shown), for which the “hERG current change (%, negative = inhibition) at 10uM” value is -67.2%. To `COc1cc(Cl)c(C)cc1NC(=O)CSc1nnc(-c2cccnc2)n1Cc1ccco1` belongs -56.9%; to `N#CC(C#N)=NNc1ccc(S(=O)(=O)N2CCCC2)cc1`, -17.8%; to `Cc1ccc2c(c1)C(c1ccccc1)N(C(=O)c1c(F)cccc1Cl)CC(=O)N2` (stereo not shown), -22.3%.

Turning to `COc1cc(/C=N/Nc2nc(=O)[nH]nc2C)ccc1O`, the “hERG current change (%, negative = inhibition) at 10uM” value was 4.93%.

For `CC12CCC(=O)N1C(C(=O)Nc1cccc3ccccc13)CS2` (stereo not shown), the “hERG current change (%, negative = inhibition) at 10uM” value stood at 4.6%. On to `CC1CN(CC(=O)NN=C(c2ccccc2)c2ccccc2)CC(C)O1` (stereo not shown), for which the “hERG current change (%, negative = inhibition) at 10uM” value is 12.8%.

On to `COc1ccccc1C(CNC(=O)c1cc(S(=O)(=O)N2CCOCC2)ccc1C)N1CCCC1` (stereo not shown), for which the “hERG current change (%, negative = inhibition) at 10uM” value is on record as 2.53%.

`Cc1ccc(S(=O)(=O)N2CCCCC2)cc1NC(=O)CSc1ncnc2ccccc12`: the “hERG current change (%, negative = inhibition) at 10uM” value turned out to be -36.2%. As for `C=C(C)CNC(=S)N/N=C(\C)c1ccc(-n2ccnc2)cc1`, the “hERG current change (%, negative = inhibition) at 10uM” value was determined as -37.7%. On to `O=C(O)CCc1nnc2n(Cc3ccc(F)cc3)c(=O)c3ccccc3n12`, for which the “hERG current change (%, negative = inhibition) at 10uM” value is 6.3%.

With `O=C(NC1CCN(Cc2ccccc2)CC1)c1c(F)cccc1F`, the “hERG current change (%, negative = inhibition) at 10uM” value is -24.4%. Turning to `COC(=O)c1ccc(NC(=O)CN2CCN(c3ccc(Cl)cc3)CC2)cc1`, the “hERG current change (%, negative = inhibition) at 10uM” value was determined as 11.9%.

Turning to `Cc1ccc(CCC(=O)Nc2ncc(Cc3cccc(Cl)c3Cl)s2)o1`, the “hERG current change (%, negative = inhibition) at 10uM” value is on record as 51.7%.
